HPGD block: qHTS Assay for Inhibitors of HPGD (15-Hydroxyprostaglandin Dehydrogenase); 15-hydroxyprostaglandin dehydrogenase [NAD(+)] (Homo sapiens), P15428; purified HPGD, NADH fluorescence kinetic, PGE2 substrate; Potency, µM, for inactives: at the highest dose activity change, negative = inhibition, hits mostly inhibitors; 150,000 tested, 4.3% active; AID 894, 2007; note: potency is the fitted concentration of half-maximal effect
Target sequence (P15428 whole entry, looked up): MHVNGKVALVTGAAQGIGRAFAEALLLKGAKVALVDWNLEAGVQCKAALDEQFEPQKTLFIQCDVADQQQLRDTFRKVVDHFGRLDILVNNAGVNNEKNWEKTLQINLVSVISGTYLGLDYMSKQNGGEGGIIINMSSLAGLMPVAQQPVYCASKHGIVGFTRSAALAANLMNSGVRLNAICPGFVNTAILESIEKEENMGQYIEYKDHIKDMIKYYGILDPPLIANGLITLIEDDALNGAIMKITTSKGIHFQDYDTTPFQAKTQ
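NADH formation kinetics: reaction with 30 uM PGE2 and 1 mM NAD+ (final), 20 nM enzyme, Tris-HCl pH 8 with Tween 20, after 15 min compound preincubation at room temperature. Fluorescence change, last versus first of five reads.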
PNC inhibitor: High Content Assay for Compounds that inhibit the Assembly of the Perinucleolar Compartment; AID 2417, 2010; activity change (PNC), negative = inhibition, % at 10 µM; PC3M PTB-GFP, PNC prevalence imaging, 16 h; hits give low values; 140,000 tested, 3.1% active;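 active = readout at or below -70, meaning at least 70% loss of cells showing the perinucleolar compartment, a nuclear body marking cancer cells; inconclusive = readout between -30 and a set limit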;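 note: plate controls were DMSO wells for no effect and camptothecin positive control wells for full effect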
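Read-out is percentage of cells bearing a perinucleolar compartment, from automated 20x imaging of fixed, Hoechst-stained PC3M PTB-GFP cells. Cells were seeded 4 h, then exposed 16 h to compound (23 nl of library stock) in duplicate plates.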
ALOX12 inhib: qHTS Assay for Inhibitors of 12-hLO (12-human lipoxygenase) | Polyunsaturated fatty acid lipoxygenase ALOX12 (Homo sapiens), P18054 | AID 1452, 2008 | 150,000 tested, 0.12% active | Potency, µM (doses to about 57.1 µM), inactives show at the top dose activity change, negative = inhibition, hits mostly inhibitors | purified 12-hLO, xylenol orange hydroperoxide absorbance; active = well fitted inhibition curve with a large enough effect; inconclusive = small, poorly fitted or top-dose-only effect; note: potency is the fitted concentration of half-maximal effect; nearly all actives have a fitted effect of over 55% in size
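Purified human 12hLO (150 nM), preincubated 15 min with compound, then 40 uM arachidonic acid for 30 min, room temperature, Hepes pH 7.0 with 0.01% Triton X-100. Hydroperoxide detected by ferrous iron/xylenol orange; 573/405 nm absorbance ratio gives reaction progress.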
Lamin A splicing: qHTS Assay for Modulators of Lamin A Splicing. Potency, µM (top dose mostly 46.1 µM), without a hit: at the highest dose ratio change, negative = inhibition, most hits filed as inhibitors. 200,000 tested, 0.01% active. HeLa LMNA splicing GFP/RFP minigene ratio, 48 h. AID 1487, 2009; active = well fitted inhibition curve with a large enough effect in the signal ratio, with a control signal flat, not every such curve was filed as active; inconclusive = small, poorly fitted or top-dose-only effect, or effect the other way, or a change in a side signal; the % refers to the signal ratio; note: potency is the fitted concentration of half-maximal effect
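S3 HeLa stable clones carrying a lamin A-EGFP splicing minigene plus DsRed2 were seeded at 600 cells/well in Opti-MEM with 2% FBS, pin-dosed and incubated 48 h at 37°C. Acumen cytometry (488 nm) gave the GFP/RFP total-intensity ratio.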
ALDH1A1 block: qHTS Assay for Inhibitors of Aldehyde Dehydrogenase 1 (ALDH1A1). Aldehyde dehydrogenase 1A1 (Homo sapiens), P00352. Purified ALDH1A1, NADH fluorescence, propionaldehyde substrate. Potency, µM (top dose mostly 75.3 µM), for the others: at the top dose activity, negative = inhibition, usual class: inhibitors. 220,000 tested, 7.3% active. AID 1030, 2008;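 note: potency is the fitted concentration of half-maximal effect; plate controls were no enzyme wells and a reference inhibitor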
* hit, by the source's call; ? = inconclusive; · = not tested or not shown; [ ] = dose if it differs, or a comment. Most compounds without a hit are left out; they make up all but 10% or so of the library. Unless noted, calls come from the whole dose curve; as a rule, active = well fitted inhibition curve with a large enough effect (not every such curve was filed as active); inconclusive = small, poorly fitted or top-dose-only effect, or another doubt; inactive = no such curve, though single readings can be large or run the other way. Unless noted, % is set by controls: 0 for no effect and ±100 for the full control effect.

SMILES	HPGD block	PNC inhibitor	ALOX12 inhib	Lamin A splicing	ALDH1A1 block
CC(C)c1ccc(/C=N/Nc2ccc(C(=O)O)cc2)cc1	14µM*	-9	1%	6%	?
CC(O)CN=c1cc(-c2ccccc2)oc2ccc(Cl)cc12 (centres undefined)	-20%	14	-2%	-14%	?
COc1ccc2sc(N(Cc3cccnc3)C(=O)c3cccs3)nc2c1	·	·	·	14%[46 µM]	·
CCOC(=O)c1ccc(NC(=O)Nc2ccc(S(N)(=O)=O)cc2)cc1	-10%	-122*	2%	6%	6%
COc1ccc(NC2=NCC(=O)N2c2ccccc2F)c(OC)c1	-4%	-28	-1%	7%	8%
CCCCNC(=O)CCCn1c(=S)[nH]c2cc3c(cc2c1=O)OCO3	16µM*	?	-9%	-10%	5%
Cc1cc(=O)oc2cc(OCC(=O)N3CCc4ccccc4C3)ccc12	?	-10	-3%	?	?
COc1cccc2sc(N3CCN(C(=O)CCS(=O)(=O)c4ccc(F)cc4)CC3)nc12	·	·	·	-25%[46 µM]	·
Cc1nn(-c2ccccc2)c2c1C(c1ccccc1)C(C#N)=C(N)O2 (centres undefined)	32µM*	5	-12%	-12%	3.5µM*
CCc1ccc(C=NC23CN4CN(CN(C4)C2)C3)s1	-11%	-22	0%	-14%	7.9µM*
COC(=O)C(C(=O)OC)[C@@H]1O[C@@]23COC=C[C@]2(C)[C@H]3c2ccccc21	-4%	·	·	·	-8%
Cn1ccnc1SCC(=O)c1cccc(Br)c1	-20%	0	-12%	-1%	?
Cc1cc(/C=C2/NC(=O)N(Cc3ccccc3F)C2=O)c(C)n1C	-14%	?	-2%	-4%	1.1µM*
CCOC(=O)N1CCC(N2C(=O)c3ccc(C(=O)O)cc3C2=O)CC1	-8%	29	2%	15%	4%
O=C(Cc1ccccc1)NCCSCc1ccc(Cl)cc1	32µM*	-7	-6%	4%	?
CC(OC(=O)c1nn(C)c(=O)c2ccccc12)C(=O)NCc1ccc2c(c1)OCO2 (centres undefined)	20µM*	-23	-11%	2%	?
CCOC(=O)c1ccccc1NC(=O)N1CCCn2nc(C)cc21	·	·	·	-4%[46 µM]	·
N#Cc1cc(-c2cccc(Cl)c2)c[nH]c1=O	-19%	-92*	5%	-6%	-7%
Cc1ccccc1NC(=O)CSc1nc(-c2ccccc2)cn1-c1ccccc1F	·	·	·	-3%[46 µM]	·
CCc1cc2c(NC(C(=O)O)C(C)C)ncnc2s1 (centres undefined)	-6%	10	0%	8%	16µM*
O=[N+]([O-])c1ccc(O)c(/C=N/Nc2nc3ccccc3[nH]2)c1	-17%	-93*	1%	?	?
O=C(/C(=C/O)N=Nc1ccc(Cl)cc1)c1ccncc1	-15%	-11	-9%	-11%	10µM*
O=S(=O)(O)C(c1ccccc1)[C@@H](O)c1ccccc1 (some centres undefined)	-9%	·	·	·	24%[13.5 µM]
C=CC1=C2C=C(C3CC3)N(C3CCCCC3)C=C2C(=O)C(C)(OC(=O)c2ccco2)C1=O (centres undefined)	-2%	·	-1%[11.4 µM]	-18%[9.22 µM]	1%[13.5 µM]
CCCc1cc(N2CCCC(C(=O)Nc3ccc(OC)cc3OC)C2)n2ncnc2n1 (centres undefined)	28µM*	27	2%	?	?
SMILES	HPGD block	PNC inhibitor	ALOX12 inhib	Lamin A splicing	ALDH1A1 block
COc1ccc(C(=O)N2CCN(C(=O)c3cc(OC)c(OC)c(OC)c3)CC2)cc1	-16%	18	5%	-9%	14µM*
CCOC(=O)C1CCN(c2c(NCc3ccc(C(=O)NCCOC)cc3)c(=O)c2=O)CC1	3.5µM*	4	-3%	2%	-12%
CCn1ccnc1CN(C)Cc1cn(-c2cc(C)ccc2C)nc1-c1ccccc1	·	·	·	·	28µM*
O=C(O)C[C@H](Cc1ccccc1Cl)C(=O)O	-3%	·	-1%[11.4 µM]	·	5%[13.5 µM]
O=c1[nH]c2ccccc2n1CCCSc1cnc2ccccc2n1	-12%	-9	-1%	-29%	-2%
COC(=O)c1ccc(C)c(NS(=O)(=O)c2ccc3c(c2)OCCO3)c1	-1%	-112*	-7%	?	7.9µM*
BrC(Br)C(Br)Br	-2%	·	2%	·	12%
O=c1oc2ccccc2c(NC(c2ccccc2)c2ccccc2)c1[N+](=O)[O-]	-15%	9	-5%	?	22µM*
COc1ccccc1N=C1SC(C(=O)Nc2ccc(F)cc2)CC(=O)N1C (centres undefined)	-6%	-100*	-1%	-3%	8%
CCC(CO)n1c(SCc2cc(=O)oc3cc(C)ccc23)nc2ccccc2c1=O (centres undefined)	-12%	?	-10%	-11%	4.5µM*
Cc1ccc(CN(C)C(=O)c2cc(COc3ccc(F)cc3Cl)on2)o1	·	·	·	·	7.1µM*
CCOC(=O)c1c(NC(=O)COC(=O)Cn2cnc3ccccc32)sc(C)c1C	-5%	?	-1%	?	?
O=C(COC(=O)c1ccccc1Nc1ccc(SC(F)F)cc1)NCc1ccco1	14µM*	25	-2%	?	-7%
COC(=O)c1ccc(NC(=O)c2cc3cc4ccc(OC)c(Cl)c4nc3s2)cc1	·	·	·	19%[46 µM]	·
CC(=O)C1=C(C)NC(SCC(=O)c2ccc(Cl)cc2)=C(C#N)C1c1ccco1 (centres undefined)	32µM*	29	?	?	20µM*
COc1ccc(S(=O)(=O)N(C)c2ccc(C(=O)N3CCCC3)cc2)cc1	·	·	·	?	-14%
Cc1cccc(N=Cc2cc3c(cc2[N+](=O)[O-])OCO3)c1	-20%	-8	?	15%	?
CSc1ccc(Cl)c(C(=O)OCC(=O)NCC(C)C)c1	14µM*	-19	3%	-4%	-13%
Cc1c(C(C)(C)C)c(C=S)n2ccccc12	-14%	9	-18%	20%	22µM*
CCC(c1nnnn1C1CCCC1)N1CCN(c2cccc(OC)c2)CC1 (centres undefined)	·	·	·	?	9%
Cc1ccc(C(C(=O)NC2CCCCC2)N(Cc2ccccc2)C(=O)Cc2c[nH]c3ccccc23)o1 (centres undefined)	-16%	40	-2%	?	?
O=C(O)c1cccc(NC(=S)NC(=O)c2ccc(-c3ccccc3)cc2)c1	·	·	·	-13%[46 µM]	25µM*
Cc1ccc(N2C(=O)CC(Sc3cccs3)C2=O)cc1 (centres undefined)	·	·	·	-8%[46 µM]	2.2µM*
CCOC(=O)c1c(-c2ccc(C)o2)csc1NC(=S)NC(=O)c1ccccc1Br	-19%	17	-29%	-12%	-14%
COc1cccc(Cn2nnc3c(=O)[nH]c(C4CCCN(C(=O)c5ccccc5Cl)C4)nc32)c1 (centres undefined)	14µM*	?	-5%	16%	7.9µM*
CC(Cn1cnc2ccccc21)C(=O)O (centres undefined)	-9%	-100*	0%	-6%	13%
O=C(c1ccc(N2CCN(C3CC(=O)N(Cc4cccs4)C3=O)CC2)cc1)c1cccnc1 (centres undefined)	·	·	·	·	3.2µM*
O=C1c2ccccc2C(=O)N1C[C@]1(C(=O)O)NCCS1(=O)=O	-8%	·	0%[11.4 µM]	·	-3%[13.5 µM]
